The source of these data is PubChem BioAssay AID1986 (Sanford-Burnham Center for Chemical Genomics, 2009).

Screen size: about 290,000 compounds; about 890 (0.31%) were called active. No stated cut-off is given here; in the data, active means inhibition mostly above about 52% (no sharp cut-off); inactive means mostly below about 76%. The list comes from a sample in which actives are over-represented; it also holds similar structures and randomly drawn compounds.

The nature of this assay: inhibitors of HIV fusion peptide binding, primary screen, biochemical, uHTS, fluorescence dequenching (AID 1986). As to conditions: cell-free peptide binding, 30 min, stronger effect = higher value.
Setting [1] is: measured here: repeat confirmation average inhibition, at 18.6 µM.

One may read the inhibition as the change of the read-out against control, counted positive when it falls. As to `CCCN(CCC)c1nc2c(C)cccn2c(=O)c1/C=C1/SC(=S)N(Cc2ccco2)C1=O`, for the setting “at 20 µM”, the inhibition is 49.5% (inactive).

On to `C=CCOC(=O)CCC(=O)Nc1cc(OC)nc(OC)n1`, for which the inhibition (at 20 µM) is -0.6% (inactive).

As to `O=C(N/N=C/c1cccs1)/C(=C/c1ccccc1)NC(=O)c1ccccc1`, the inhibition (at 20 µM) was 1.7% (inactive).

Take `O=C(/C=C/c1ccco1)Nc1ccccc1C(=O)O`: the inhibition was 58.3% (inactive) (at 20 µM) and 24.2% under setting [1].

Consider `Cc1ccc(-c2nc3sc(C#N)c(N)n3c(=O)c2C#N)cc1`, for which the inhibition was 59.9% (active) (at 20 µM) and 52.2% under setting [1].

As for `O=C(Nc1nnc(C2CC2)s1)C1CC(=O)N(c2ccc3c(c2)OCCO3)C1` (stereo not given), the inhibition (at 20 µM) was 16.4% (inactive).

On to `COCCNC(=O)C(c1ccc(F)cc1)N(Cc1ccco1)C(=O)CCC(=O)Nc1ccccn1` (stereo not given), for which the inhibition (at 20 µM) was -1.2% (inactive).

For the compound `Cc1ccc(/C=C(\C#N)C(=O)Nc2cccc3ncccc23)o1`, the inhibition (at 20 µM) was 77.8% (active).

Turning to `COc1ccc(NC(=O)C23CC4CC(C2)CC(n2cnc(Br)n2)(C4)C3)c(OC)c1`, the inhibition (at 20 µM) was -1.5% (inactive).

For `COCCN1C(=O)/C(=C/c2ccc(Oc3ccc([N+](=O)[O-])cn3)c(OC)c2)SC1=Nc1ccccc1`, the inhibition (at 20 µM) was 0.3% (inactive).

Regarding `COC(=O)c1ccc(N2NC(=O)/C(=C/c3ccc(-c4ccc(Cl)c(C(=O)O)c4)o3)C2=O)cc1`, the inhibition (at 20 µM) is 54.7% (active).

Regarding `CCN(CC)CC(O)CCCCCCCCC(=O)OC` (stereo not given), the inhibition (at 20 µM) was -0.6% (inactive).

Turning to `Cc1cc(Nc2ccccc2)n(C(=O)c2ccccc2)n1`, the inhibition (at 20 µM) is -3% (inactive).

As to `Cc1cc[n+](-c2[nH]c(=O)sc2/C=N/NC([S-])=Nc2ccccc2)cc1C`, where the note is “at 20 µM”, the inhibition is 36% (inactive).

As to `COc1cc(N=Cc2c(O)c3ccccc3oc2=O)c(OC)cc1Cl`, the inhibition runs as follows: (at 20 µM) 73.9% (active); under setting [1], 196%.

For the compound `COc1ccc([C@@H]2[C@H]3CN(C(C)=O)CC=C3C(C#N)=C(N)C2(C#N)C#N)c2ccccc12`, the inhibition (at 20 µM) was -3.1% (inactive).

Turning to `CC(=O)C1=C(c2ccccc2)NC(=O)NC1c1cccs1` (stereo not given), the inhibition (at 20 µM) was 0.1% (inactive).

`Cc1ccc(CNC(=O)C2CCN(C(=O)c3cccc(Cl)c3)CC2)cc1`: where the note is “at 20 µM”, the inhibition was 1.1% (inactive).

For `CN(C)c1ccc(N=Cc2nc(-c3ccccc3)oc2O)cc1`, the inhibition is, setting by setting: (at 20 µM) 84.5% (active); under setting [1], 132%.

Regarding `COc1ccc2c(=O)cc(-c3ccccc3F)oc2c1`, the inhibition (at 20 µM) is -1.9% (inactive).

Consider `CN1CCN(c2cc(N3CCN(C(=O)c4ccco4)CC3)c3c4c(onc24)-c2ccccc2C3=O)CC1`, for which the inhibition (at 20 µM) was 5.9% (inactive).

In the case of `COc1ccc(C(=O)N/N=C(\C)c2ccc3c(c2)C2C=CCC2C(c2ccccc2)N3)cc1` (stereo not given), the inhibition (at 20 µM) is 16.5% (inactive).

As to `CCOC(=O)c1c(O)c2ccccc2oc1=O`, the inhibition (at 20 µM) was -0.2% (inactive).

In the case of `Cc1nn(-c2ccccc2)c(Cl)c1/C=C1\SC(=S)N(CCCCCC(=O)O)C1=O`, the inhibition (at 20 µM) was 33% (inactive).

With `Cc1ccc(-c2csc3ncnc(SCc4ccc(C(=O)O)cc4)c23)cc1`, the inhibition (at 20 µM) is 66.8% (active).

As to `COC(=O)c1c(NC(=O)C2COc3ccccc3O2)sc2c1CCN(Cc1ccccc1)C2` (stereo not given), for the setting “at 20 µM”, the inhibition was 3.6% (inactive).

As for `CCOCCCNc1nc2c(C)cccn2c(=O)c1/C=C1\SC(=S)N(C(C)CC)C1=O` (stereo not given), the inhibition (at 20 µM) was 94.5% (active).

In the case of `CC(C)NC(=O)CSc1nnc(-c2ccc(S(=O)(=O)N3CCCC3)cc2)n1CC1CCCO1` (stereo not given), where the note is “at 20 µM”, the inhibition was -1.1% (inactive).

Regarding `CS(=O)(=O)C1=NSC2=NC(=O)/C(=C\c3ccc(OC(=O)c4ccco4)cc3)C(=N)N21`, under “at 20 µM”, the inhibition is 47.4% (inactive).

Turning to `CCOC(=O)c1cnc2c(N=Nc3ccccc3)c(N)nn2c1N`, the inhibition (at 20 µM) is -0.1% (inactive).

`COc1ccc(CN2C(=O)/C(=C/c3ccc(-c4ccc(Cl)c(C(=O)O)c4)o3)SC2=S)cc1`: the inhibition (at 20 µM) was 139% (inactive).

For `Cn1nc(CC(=O)Nc2cccnc2N2CCOCC2)c2ccccc2c1=O`, the inhibition (at 20 µM) is 0.1% (inactive).

For the compound `COc1cc(/C=C2\SC(=S)N(C(C(=O)O)c3ccccc3)C2=O)ccc1O` (stereo not given), the inhibition (at 20 µM) is 47.4% (inactive).

For the compound `O=C(CSc1nnc(SCc2ccccc2)s1)N/N=C/C=C\c1ccco1`, the inhibition (at 20 µM) is 51.3% (active).

Consider `CN(CC(=O)Nc1ccc(F)c(F)c1F)c1ncnc2sccc12`, for which the inhibition (at 20 µM) is 0.3% (inactive).

Take `CCC1(c2ccccc2)NC(=O)N(CC(=O)Nc2ccc(S(N)(=O)=O)cc2)C1=O` (stereo not given): where the note is “at 20 µM”, the inhibition was 1.2% (inactive).

For the compound `CS(=O)(=O)Oc1ccc2c(c1)O/C(=C\C=C\c1ccccc1)C2=O`, where the note is “at 20 µM”, the inhibition was 3.8% (inactive).

For `Fc1ccc(OCCCCCCN2CCCC2)cc1`, where the note is “at 20 µM”, the inhibition was 0.7% (inactive).

For `N=C1/C(=C\c2coc3ccc(O)cc3c2=O)C(=O)N=C2SC=CN12`, the inhibition (at 20 µM) is 150% (inactive).

`COc1cc(C(=O)NCC(=O)N/N=C(/C)c2cccs2)cc(OC)c1OC`: the inhibition (at 20 µM) is -1.2% (inactive).

For `Cc1oc2cc([N+](=O)[O-])c(O)c([N+](=O)[O-])c2c1C(=O)c1ccc(Br)cc1`, for the setting “at 20 µM”, the inhibition was 51% (active).

Consider `Cn1cc(/C=C2\SC(=S)N(NC(=O)c3cccc(Cl)c3)C2=O)c2ccccc21`, for which, for the setting “at 20 µM”, the inhibition is 69.3% (active).

For `CCCc1ccc2oc(C(=O)NCCN3CCCC(O)C3)c(C)c2c1` (stereo not given), the inhibition (at 20 µM) was 0.9% (inactive).

Take `O=S(=O)(NCCC1CC1(Cl)Cl)c1ccccc1` (stereo not given): under “at 20 µM”, the inhibition is -2% (inactive).

In the case of `COc1ccc(NC(=O)c2cc(Br)ccc2Cl)c([N+](=O)[O-])c1`, the inhibition (at 20 µM) is -0.4% (inactive).

For the compound `COCCCNC(=O)c1ccc(CS(=O)(=O)c2cccc(C(F)(F)F)c2)o1`, the inhibition (at 20 µM) is -1.7% (inactive).
